# Laboratory results reported in PMC11006913.
# Changes are numbered by the printed parent chain.
# Columns and labels:
# Experiment in all cases: PBM; 200 nM protein, PBS
# Conditions in all cases: dsDNA, one strand shown
# HOXA2 [1] = target: HOXA2 (Homo sapiens, UniProt O43364 129-215, R185T)
# HOXA2 [2] = target: HOXA2 (Homo sapiens, UniProt O43364 129-215)
# HOXB9 [3] = target: HOXB9 (Homo sapiens, UniProt P17482 171-250)
# ALX3 [4] = target: ALX3 (Homo sapiens, UniProt O95076 139-225, N203Q)
# Chain of ALX3 (Homo sapiens, UniProt O95076 139-225, N203Q) (O95076 139-225 N203Q): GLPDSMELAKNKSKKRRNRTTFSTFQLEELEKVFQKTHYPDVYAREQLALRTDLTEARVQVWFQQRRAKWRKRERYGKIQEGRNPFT
# HOXB9 [5] = target: HOXB9 (Homo sapiens, UniProt P17482 171-250, R186Q)
# Chain of HOXB9 (Homo sapiens, UniProt P17482 171-250, R186Q) (P17482 171-250 R186Q): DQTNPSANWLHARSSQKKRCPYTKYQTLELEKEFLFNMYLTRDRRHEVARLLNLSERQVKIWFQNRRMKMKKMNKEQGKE
# HOXA2 [6] = target: HOXA2 (Homo sapiens, UniProt O43364 129-215, Y150S)
# Chain of HOXA2 (Homo sapiens, UniProt O43364 129-215, Y150S) (O43364 129-215 Y150S): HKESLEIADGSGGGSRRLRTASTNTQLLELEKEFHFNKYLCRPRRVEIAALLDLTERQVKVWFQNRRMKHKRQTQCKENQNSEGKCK
# MSX2 [7] = target: MSX2 (Homo sapiens, UniProt P35548 130-214)
# Chain of MSX2 (Homo sapiens, UniProt P35548 130-214) (P35548 130-214): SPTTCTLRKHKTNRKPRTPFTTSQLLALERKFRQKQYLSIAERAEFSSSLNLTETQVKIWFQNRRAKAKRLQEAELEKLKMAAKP
# MSX2 [8] = target: MSX2 (Homo sapiens, UniProt P35548 130-214, F161Y)
# Chain of MSX2 (Homo sapiens, UniProt P35548 130-214, F161Y) (P35548 130-214 F161Y): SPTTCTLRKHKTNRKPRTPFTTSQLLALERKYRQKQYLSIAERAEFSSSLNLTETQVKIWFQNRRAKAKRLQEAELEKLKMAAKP
# HOXA4 [9] = target: HOXA4 (Homo sapiens, UniProt Q00056 201-287, R217L)
# Chain of HOXA4 (Homo sapiens, UniProt Q00056 201-287, R217L) (Q00056 201-287 R217L): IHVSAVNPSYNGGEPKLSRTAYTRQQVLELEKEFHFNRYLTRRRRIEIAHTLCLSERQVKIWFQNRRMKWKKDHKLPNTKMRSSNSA
# HOXA4 [10] = target: HOXA4 (Homo sapiens, UniProt Q00056 201-287)
# Chain of HOXA4 (Homo sapiens, UniProt Q00056 201-287) (Q00056 201-287): as the sequence (Q00056 201-287 R217L) above, with L17R counted along it
# HOXD13 [11] = target: HOXD13 (Homo sapiens, UniProt P35453 263-343)
# Chain of HOXD13 (Homo sapiens, UniProt P35453 263-343) (P35453 263-343): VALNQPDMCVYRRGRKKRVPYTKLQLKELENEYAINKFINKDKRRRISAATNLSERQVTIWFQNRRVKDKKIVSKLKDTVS
# HOXD13 [12] = target: HOXD13 (Homo sapiens, UniProt P35453 263-343, T313A)
# Chain of HOXD13 (Homo sapiens, UniProt P35453 263-343, T313A) (P35453 263-343 T313A): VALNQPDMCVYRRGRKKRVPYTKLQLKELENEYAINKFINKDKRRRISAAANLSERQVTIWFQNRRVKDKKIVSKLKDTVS
# NKX2-6 [13] = target: T1, NKX2-6 (Homo sapiens, UniProt A6NCS4 118-204)
# T1 sequence: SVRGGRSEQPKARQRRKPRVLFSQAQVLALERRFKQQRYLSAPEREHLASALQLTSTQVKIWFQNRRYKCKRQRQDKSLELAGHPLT
# NKX2-6 [14] = target: T2, NKX2-6 (Homo sapiens, UniProt A6NCS4 118-204, F151L)
# T2 sequence: T1 sequence with F34L
# ALX3 [15] = target: ALX3 (Homo sapiens, UniProt O95076 139-225)
# Chain of ALX3 (Homo sapiens, UniProt O95076 139-225) (O95076 139-225): as the sequence (O95076 139-225 N203Q) above, with Q65N counted along it
# ALX3 [16] = target: ALX3 (Homo sapiens, UniProt O95076 139-225, N203S)
# Chain of ALX3 (Homo sapiens, UniProt O95076 139-225, N203S) (O95076 139-225 N203S): as the sequence (O95076 139-225 N203Q) above, with Q65S counted along it
# Chain of HOXA2 (Homo sapiens, UniProt O43364 129-215) (O43364 129-215): as the sequence (O43364 129-215 Y150S) above, with S22Y counted along it
# Chain of HOXB9 (Homo sapiens, UniProt P17482 171-250) (P17482 171-250): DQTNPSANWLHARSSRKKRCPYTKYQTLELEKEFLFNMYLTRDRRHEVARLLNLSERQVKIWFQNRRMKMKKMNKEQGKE
# Chain of HOXA2 (Homo sapiens, UniProt O43364 129-215, R185T) (O43364 129-215 R185T): as the sequence (O43364 129-215 Y150S) above, with S22Y, R57T counted along it
sequence,measurement,setting,value
AGATGTAA,binding signal,HOXA2 [1],"9.25 upbm affinity estimate (log intensity, higher = more binding, comparable within an allelic series)"
same,binding signal,HOXA2 [2],"9.27 upbm affinity estimate (log intensity, higher = more binding, comparable within an allelic series)"
ATATAGTA,binding signal,HOXB9 [3],"10.2 upbm affinity estimate (log intensity, higher = more binding, comparable within an allelic series)"
same,binding signal,ALX3 [4],"8.55 upbm affinity estimate (log intensity, higher = more binding, comparable within an allelic series)"
same,binding signal,HOXB9 [5],"10.1 upbm affinity estimate (log intensity, higher = more binding, comparable within an allelic series)"
GGCGATAA,binding signal,HOXB9 [3],"10.4 upbm affinity estimate (log intensity, higher = more binding, comparable within an allelic series)"
same,binding signal,HOXB9 [5],"10.3 upbm affinity estimate (log intensity, higher = more binding, comparable within an allelic series)"
ATCAGAAA,binding signal,HOXA2 [1],"8.59 upbm affinity estimate (log intensity, higher = more binding, comparable within an allelic series)"
same,binding signal,HOXA2 [6],"10.6 upbm affinity estimate (log intensity, higher = more binding, comparable within an allelic series)"
same,binding signal,HOXA2 [2],"8.63 upbm affinity estimate (log intensity, higher = more binding, comparable within an allelic series)"
CACACTAA,binding signal,HOXB9 [3],"9.92 upbm affinity estimate (log intensity, higher = more binding, comparable within an allelic series)"
same,binding signal,MSX2 [7],"10.8 upbm affinity estimate (log intensity, higher = more binding, comparable within an allelic series)"
same,binding signal,HOXB9 [5],"9.82 upbm affinity estimate (log intensity, higher = more binding, comparable within an allelic series)"
same,binding signal,MSX2 [8],"10.7 upbm affinity estimate (log intensity, higher = more binding, comparable within an allelic series)"
ATCATCTG,binding signal,HOXA2 [1],"9.25 upbm affinity estimate (log intensity, higher = more binding, comparable within an allelic series)"
same,binding signal,HOXA2 [6],"10.7 upbm affinity estimate (log intensity, higher = more binding, comparable within an allelic series)"
same,binding signal,HOXA2 [2],"9.72 upbm affinity estimate (log intensity, higher = more binding, comparable within an allelic series)"
CATTTTAC,binding signal,HOXA2 [1],"8.88 upbm affinity estimate (log intensity, higher = more binding, comparable within an allelic series)"
same,binding signal,HOXA2 [2],"8.85 upbm affinity estimate (log intensity, higher = more binding, comparable within an allelic series)"
AGATAGAT,binding signal,HOXA2 [1],"8.87 upbm affinity estimate (log intensity, higher = more binding, comparable within an allelic series)"
same,binding signal,HOXA2 [2],"8.71 upbm affinity estimate (log intensity, higher = more binding, comparable within an allelic series)"
AGGTTGAT,binding signal,HOXA2 [1],"8.92 upbm affinity estimate (log intensity, higher = more binding, comparable within an allelic series)"
same,binding signal,HOXA2 [2],"9.03 upbm affinity estimate (log intensity, higher = more binding, comparable within an allelic series)"
ATAGAAAT,binding signal,HOXA2 [1],"9.28 upbm affinity estimate (log intensity, higher = more binding, comparable within an allelic series)"
same,binding signal,HOXA2 [2],"9.2 upbm affinity estimate (log intensity, higher = more binding, comparable within an allelic series)"
AATTGGGC,binding signal,HOXA2 [1],"9.64 upbm affinity estimate (log intensity, higher = more binding, comparable within an allelic series)"
same,binding signal,HOXA2 [6],"10.6 upbm affinity estimate (log intensity, higher = more binding, comparable within an allelic series)"
same,binding signal,HOXA2 [2],"9.35 upbm affinity estimate (log intensity, higher = more binding, comparable within an allelic series)"
ACTCGTAA,binding signal,HOXA2 [1],"9.32 upbm affinity estimate (log intensity, higher = more binding, comparable within an allelic series)"
same,binding signal,HOXA2 [2],"9.32 upbm affinity estimate (log intensity, higher = more binding, comparable within an allelic series)"
TATCAAAA,binding signal,HOXA2 [1],"8.75 upbm affinity estimate (log intensity, higher = more binding, comparable within an allelic series)"
same,binding signal,HOXA2 [2],"8.82 upbm affinity estimate (log intensity, higher = more binding, comparable within an allelic series)"
AAACATAA,binding signal,HOXA2 [1],"9.4 upbm affinity estimate (log intensity, higher = more binding, comparable within an allelic series)"
same,binding signal,HOXA2 [2],"9.53 upbm affinity estimate (log intensity, higher = more binding, comparable within an allelic series)"
TAAACATA,binding signal,HOXA2 [1],"8.59 upbm affinity estimate (log intensity, higher = more binding, comparable within an allelic series)"
same,binding signal,HOXA2 [2],"8.55 upbm affinity estimate (log intensity, higher = more binding, comparable within an allelic series)"
CTATTCAA,binding signal,HOXA2 [1],"9.27 upbm affinity estimate (log intensity, higher = more binding, comparable within an allelic series)"
same,binding signal,HOXA2 [6],"10.8 upbm affinity estimate (log intensity, higher = more binding, comparable within an allelic series)"
same,binding signal,HOXA2 [2],"9.17 upbm affinity estimate (log intensity, higher = more binding, comparable within an allelic series)"
CCTATCAG,binding signal,HOXA2 [1],"8.81 upbm affinity estimate (log intensity, higher = more binding, comparable within an allelic series)"
same,binding signal,HOXA2 [2],"8.67 upbm affinity estimate (log intensity, higher = more binding, comparable within an allelic series)"
AAAAATAT,binding signal,HOXA4 [9],"10.8 upbm affinity estimate (log intensity, higher = more binding, comparable within an allelic series)"
same,binding signal,HOXA4 [10],"11.1 upbm affinity estimate (log intensity, higher = more binding, comparable within an allelic series)"
TAATAGTA,binding signal,HOXB9 [3],"10.9 upbm affinity estimate (log intensity, higher = more binding, comparable within an allelic series)"
same,binding signal,MSX2 [7],"11.7 upbm affinity estimate (log intensity, higher = more binding, comparable within an allelic series)"
same,binding signal,HOXB9 [5],"10.8 upbm affinity estimate (log intensity, higher = more binding, comparable within an allelic series)"
same,binding signal,MSX2 [8],"11.5 upbm affinity estimate (log intensity, higher = more binding, comparable within an allelic series)"
AACTATTG,binding signal,HOXA2 [1],"8.83 upbm affinity estimate (log intensity, higher = more binding, comparable within an allelic series)"
same,binding signal,HOXA2 [2],"8.91 upbm affinity estimate (log intensity, higher = more binding, comparable within an allelic series)"
TACTGTAA,binding signal,HOXB9 [3],"10.2 upbm affinity estimate (log intensity, higher = more binding, comparable within an allelic series)"
same,binding signal,HOXB9 [5],"10.1 upbm affinity estimate (log intensity, higher = more binding, comparable within an allelic series)"
AATTGCTA,binding signal,HOXB9 [3],"10.7 upbm affinity estimate (log intensity, higher = more binding, comparable within an allelic series)"
same,binding signal,HOXB9 [5],"10.6 upbm affinity estimate (log intensity, higher = more binding, comparable within an allelic series)"
CATCTACG,binding signal,HOXA2 [1],"8.85 upbm affinity estimate (log intensity, higher = more binding, comparable within an allelic series)"
same,binding signal,HOXA2 [6],"10.7 upbm affinity estimate (log intensity, higher = more binding, comparable within an allelic series)"
same,binding signal,HOXA2 [2],"9.05 upbm affinity estimate (log intensity, higher = more binding, comparable within an allelic series)"
TGTGTAAA,binding signal,HOXB9 [3],"9.82 upbm affinity estimate (log intensity, higher = more binding, comparable within an allelic series)"
same,binding signal,HOXD13 [11],"11.1 upbm affinity estimate (log intensity, higher = more binding, comparable within an allelic series)"
same,binding signal,HOXD13 [12],"11 upbm affinity estimate (log intensity, higher = more binding, comparable within an allelic series)"
AAATACCC,binding signal,HOXA2 [1],"9.06 upbm affinity estimate (log intensity, higher = more binding, comparable within an allelic series)"
same,binding signal,HOXA2 [2],"8.99 upbm affinity estimate (log intensity, higher = more binding, comparable within an allelic series)"
GACCATCA,binding signal,HOXA2 [1],"8.84 upbm affinity estimate (log intensity, higher = more binding, comparable within an allelic series)"
same,binding signal,HOXA2 [6],"10.6 upbm affinity estimate (log intensity, higher = more binding, comparable within an allelic series)"
same,binding signal,HOXA2 [2],"9.24 upbm affinity estimate (log intensity, higher = more binding, comparable within an allelic series)"
AGATGACC,binding signal,HOXA2 [1],"9.18 upbm affinity estimate (log intensity, higher = more binding, comparable within an allelic series)"
same,binding signal,HOXA2 [6],"10.5 upbm affinity estimate (log intensity, higher = more binding, comparable within an allelic series)"
same,binding signal,HOXA2 [2],"9.29 upbm affinity estimate (log intensity, higher = more binding, comparable within an allelic series)"
CCTATTTA,binding signal,HOXB9 [3],"10.4 upbm affinity estimate (log intensity, higher = more binding, comparable within an allelic series)"
same,binding signal,NKX2-6 [13],"11.2 upbm affinity estimate (log intensity, higher = more binding, comparable within an allelic series)"
same,binding signal,HOXB9 [5],"10.2 upbm affinity estimate (log intensity, higher = more binding, comparable within an allelic series)"
same,binding signal,NKX2-6 [14],"9.86 upbm affinity estimate (log intensity, higher = more binding, comparable within an allelic series)"
AATGTGAA,binding signal,HOXB9 [3],"10 upbm affinity estimate (log intensity, higher = more binding, comparable within an allelic series)"
same,binding signal,ALX3 [4],"8.3 upbm affinity estimate (log intensity, higher = more binding, comparable within an allelic series)"
same,binding signal,ALX3 [15],"9.35 upbm affinity estimate (log intensity, higher = more binding, comparable within an allelic series)"
same,binding signal,HOXB9 [5],"9.94 upbm affinity estimate (log intensity, higher = more binding, comparable within an allelic series)"
same,binding signal,ALX3 [16],"8.37 upbm affinity estimate (log intensity, higher = more binding, comparable within an allelic series)"
